Hits are enriched below; roughly 2.1% of the tested compounds scored in any of these assays.
LANA-H2A inh = blocks KSHV LANA binding to histone H2A/H2B. inhibition, % (concentration not given with the values). 0.6% of 320,000 active. cell-free LANA-H2A/H2B peptide, fluorescence polarization. AID 2629; in the data active means inhibition mostly above about 10%, no sharp cut-off; inactive means mostly below about 6.7%
Target sequence (Q9QR71 whole entry, looked up): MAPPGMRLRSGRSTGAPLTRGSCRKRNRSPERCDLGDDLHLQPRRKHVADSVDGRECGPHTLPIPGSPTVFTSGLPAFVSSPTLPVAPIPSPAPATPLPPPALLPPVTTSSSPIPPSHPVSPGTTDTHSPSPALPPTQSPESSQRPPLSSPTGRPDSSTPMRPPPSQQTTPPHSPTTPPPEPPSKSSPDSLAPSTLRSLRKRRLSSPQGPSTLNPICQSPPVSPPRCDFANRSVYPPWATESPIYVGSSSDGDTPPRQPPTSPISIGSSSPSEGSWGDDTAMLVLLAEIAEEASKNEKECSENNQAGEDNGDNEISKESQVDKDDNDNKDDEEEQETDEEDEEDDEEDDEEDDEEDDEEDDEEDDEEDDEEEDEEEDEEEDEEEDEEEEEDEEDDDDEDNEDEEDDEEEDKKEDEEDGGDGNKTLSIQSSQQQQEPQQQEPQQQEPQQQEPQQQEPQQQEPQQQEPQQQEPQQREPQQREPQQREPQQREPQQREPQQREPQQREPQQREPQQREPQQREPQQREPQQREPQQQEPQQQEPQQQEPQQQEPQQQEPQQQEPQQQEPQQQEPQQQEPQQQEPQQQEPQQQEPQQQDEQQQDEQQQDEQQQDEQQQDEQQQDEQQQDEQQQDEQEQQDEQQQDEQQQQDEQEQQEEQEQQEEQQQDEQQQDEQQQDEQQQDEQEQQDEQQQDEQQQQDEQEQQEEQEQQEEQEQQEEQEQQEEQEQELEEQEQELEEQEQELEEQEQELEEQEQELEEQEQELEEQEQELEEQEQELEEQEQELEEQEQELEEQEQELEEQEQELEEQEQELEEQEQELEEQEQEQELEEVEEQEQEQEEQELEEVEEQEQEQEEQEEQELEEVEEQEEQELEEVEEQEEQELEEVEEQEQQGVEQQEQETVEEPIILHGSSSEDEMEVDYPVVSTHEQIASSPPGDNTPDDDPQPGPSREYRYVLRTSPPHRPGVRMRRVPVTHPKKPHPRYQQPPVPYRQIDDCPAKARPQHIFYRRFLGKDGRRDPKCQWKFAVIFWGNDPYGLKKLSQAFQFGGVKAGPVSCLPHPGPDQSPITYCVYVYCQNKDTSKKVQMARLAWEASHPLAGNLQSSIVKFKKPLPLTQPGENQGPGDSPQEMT
IDE cell inh = cellular human IDE inhibition; HEK cells, FAbetaB cleavage, fluorescence polarization; inhibition, % at 5.59 µM; 0.41% of 320,000 active; AID 434962;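 active means percent inhibition above the average of all tested compounds plus 3 SD, set per screening campaign, cut at about 16% in these data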;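 further: IDE supplied by intact live HEK cells; FP after avidin binding of uncleaved biotin substrate so inhibition keeps polarization high; 0% = DMSO wells and 100% = 60 µM reference IDE inhibitor Ii1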
IDE cell activ = activators of human insulin-degrading enzyme in cells; HEK cells, FAbeta-B cleavage, fluorescence polarization; 0% vehicle, 100% cell-free pure enzyme wells; activation, % at 5.96 µM; 0.073% of 340,000 active;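 active means activation above the mean of all tested compounds plus 3 SD, set per screening campaign, cut at about 17% in these data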
Mot1-301 SUMO = SUMOylation pathway inhibition by Mot1-301 growth rescue | S. cerevisiae Mot1-301 growth rescue, ATP luminescence, 38.5C; percent above DMSO median, 100 means doubled | growth rescue, % at 18.8 µM | 1% of 320,000 active | AID 2716;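 active means every valid replicate shows activation above 250% relative to neutral control wells; inactive means the rest, any valid replicate at or below 250%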;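 further: OY570 slx delta 5 strain wells were the positive control but not used for scaling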
HDAC3 inhib = blocks human histone deacetylase 3; recombinant HDAC3, fluorogenic peptide/trypsin coupled, fluorescence; inhibition, % at 8.3 µM; 0.15% of 320,000 active; in the data active means inhibition above about 26%, passing the limit was not always enough
Mot1 SUMO dose = yeast SUMO pathway inhibition in dose response; shares compounds with Mot1-301 SUMO; S. cerevisiae Mot1-301 galactose growth, ATP luminescence, 24 h; -100 = growth of slx-deleted rescue strain; growth activity, percent, % at 42 µM; 2,300 tested, under 10 active; AID 493004;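 active means Signal drops as the depositor expects, and the fitted half-maximal dose is no more than ten times the top valid tested dose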;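 further: more negative values mean stronger growth rescue toward the control strain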
* hit, by the source's call; x = not tested or not shown; + = active, no number.

SMILES	LANA-H2A inh	IDE cell inh	IDE cell activ	Mot1-301 SUMO	HDAC3 inhib	Mot1 SUMO dose
O=C(c1ccc(Br)cc1)N1CCN(c2ncccn2)CC1	5.2	2.7	4.0	-12.7	-3.8	x
Cc1ccnc(NC(c2cccnc2)c2ccc3cccnc3c2O)c1 (stereo not given)	-2.0	-0.7	1.1	+	1.6	-0.9
Cc1ccc(-c2noc(C3CCCN(S(=O)(=O)c4ccc5ccccc5c4)C3)n2)o1 (stereo not given)	-2.1	-0.3	1.3	765.4*	-4.8	0.4
CCOC(=O)c1ccc(NC(=O)c2nc[nH]c2C(=O)N2CCc3ccccc3C2)cc1	3.1	5.3	-2.9	371.0*	4.2	0.3
Cc1nn(C)c(Cl)c1CN1CCN(CCC(C)C)C(CCO)C1 (stereo not given)	-4.9	-4.6	6.8	+	x	0.1
Cc1ccc(S(=O)(=O)NC2CC(C)(C)NC(C)(C)C2)cc1C	0.2	-2.4	2.4	-14.2	-1.8	x
CS(=O)(=O)c1cccc(C(=O)Nc2ccc3c(c2)OCCCO3)c1	2.2	-2.7	3.4	186.4	1.9	x
CCOc1ccc(Cc2nnc(SCC(=O)Nc3ccc(C(C)=O)cc3)[nH]c2=O)cc1	-0.4	-0.7	0.7	-1.3	2.9	x
CCCn1c(SC(C)C(=O)NCC2CCCO2)nc2sc(CC)cc2c1=O (stereo not given)	-1.2	2.6	3.0	465.7*	x	0.7
O=C1C2C(c3ccccc3)CC=CC2[C@H](c2ccc3ccccc3c2)N1Cc1ccccc1 (stereo not given in full)	4.2	-1.9	5.9	507.6*	3.7	-0.8
COc1cc(NC(=O)CN2CCN(CC(=O)Nc3ccccc3OC)CC2)cc(OC)c1	3.4	4.3	-0.6	518.1*	-8.0	0.6
Cc1cccc(/C=N/NC(=O)Cc2cccs2)c1	-3.8	3.4	9.6	908.2*	-6.5	-0.2
Cc1cccc(C)c1-n1nnnc1SCC(=O)N1CCNC1=O	x	x	-2.3	x	x	x
CN1CCCC(n2nc(Cc3ccc(Cl)cc3)c3ccccc3c2=O)CC1 (stereo not given)	4.2	2.4	10.3	395.7*	0.7	-0.1
O=C(C[C@@H]1C/C=C\C[C@H](Cc2ccc(F)cc2)C(=O)OC[C@H]2CCCN2C1=O)N[C@H](CO)Cc1ccccc1	0.9	1.1	4.2	-4.9	2.5	x
O=C(CCc1nc2ccccc2[nH]1)Nc1ccccc1	x	6.2	-2.4	3.0	x	x
Cc1cccc2nc(COc3ccc4ccccc4c3Br)cn12	2.4	-1.1	6.3	728.5*	x	-1.0
COc1ccc(C(=O)N/C(=C\c2cc(OC)c(OC)cc2[N+](=O)[O-])C(=O)NCCO)cc1	1.3	0.1	4.6	992.8*	4.2	0.0
Cn1cc(C(=O)c2ccccc2C(=O)O)cc1C(=O)C(Cl)(Cl)Cl	-0.6	4.0	2.5	-4.8	1.1	x
O=C(NNC(=O)c1ccccc1O)c1ccco1	3.4	-1.2	9.8	+	7.6	0.2
COC(=O)C1=C(C)NC(C)=C(C(=O)OC)C1c1ccc(-c2cccc(Cl)c2Cl)o1	0.1	5.5	-3.8	3.0	11.0	x
CC(C)C1=CC(=Nc2ccc(S(N)(=O)=O)cc2)C=C(C(C)C)C1=O	-1.1	x	5.2	+	9.0	-0.4
N#CCC(=O)N/N=C/c1ccc(OS(=O)(=O)c2ccccc2)cc1	12.3	-1.6	4.7	845.8*	11.6	-1.0
CCC(=O)N1c2ccc(S(=O)(=O)N3CCN(c4ccc([N+](=O)[O-])cc4)CC3)cc2CC1C (stereo not given)	-5.7	5.8	-0.6	456.4*	-3.9	-0.5
COC(=O)c1cccc(NC(=O)c2ccc[n+]([O-])c2)c1	1.2	-0.1	-8.2	561.0*	3.9	0.5
SMILES	LANA-H2A inh	IDE cell inh	IDE cell activ	Mot1-301 SUMO	HDAC3 inhib	Mot1 SUMO dose
O=C(O)[C@H](Cc1ccccc1)NC(=O)C(c1ccccc1)(c1ccccc1)c1ccccc1	-2.0	1.3	5.6	-13.4	4.7	x
CCOc1ccc(Br)cc1S(=O)(=O)N1CCC(C(N)=O)CC1	6.0	-0.9	7.2	438.1*	-5.4	0.2
O=C(O)CCC(=O)N1N=C(c2c(-c3ccccc3)c3cc(Cl)ccc3[nH]c2=O)CC1c1ccco1 (stereo not given)	-5.1	3.6	-0.5	376.9*	-3.5	0.0
CC(C)CNS(=O)(=O)c1ccc(CCC(=O)NC2CCCCC2)cc1	0.9	6.4	3.0	-6.3	-3.8	x
O=C(CSc1nc2ccc(Nc3nc(N4CCOCC4)nc(N4CCOCC4)n3)cc2s1)N1CCOCC1	1.0	-3.1	-6.4	382.3*	6.1	0.3
CC1=CC=CC2=NC(=O)CC(C)(C(=O)N(CC(=O)NC3CCCC3)c3ccc(F)cc3)N12 (stereo not given)	5.5	0.0	3.1	144.1	-46.7	x
